Records with an inconclusive call do not appear. Calls of active or inactive are those of the source. How the source made its calls: active means hit-call score of the fitted dose curve at least 0.9, where 1 is the maximum; inconclusive means response in the unintended direction; inactive means score below 0.9.
Test: TOX21_p53_BLA_p2_viability: Viability Assessment in the Tox21 HCT-116 p53 Agonism Beta-lactamase Assay, Phase 2 (AID 2283591);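 further: compound exposure lasted 16 h at 37 °C; actives lower the ATP signal meaning cytotoxicity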
Procedure, shortened: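 HCT-116 p53-bla cells (4000/well) rested 5 h at 37C, then received compounds in DMSO (217-fold dilution) for 16 h at 37C, 5% CO2. After the CCF4 read, CellTiter-Glo was added; ATP luminescence was read after 30 min at room temperature.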

| Structure (SMILES) | outcome |
| --- | --- |
| C[Si](NC1CCCCC1)(NC1CCCCC1)NC1CCCCC1 | inactive |
| CC(C[N+](C)(C)C)OC(N)=O (centres undefined) | inactive |
| CC(C)NNC(=O)c1ccncc1 | inactive |
| CC(O)C(CO)C(C)O (centres undefined) | inactive |
| Cc1ccc2c(n1)Oc1ccc(C(C)C(=O)OCC(=O)N(C)C)cc1C2 (centres undefined) | inactive |
| C=C[C@]1(C)C[C@@H](OC(=O)CSC(C)(C)CNC(=O)[C@H](N)C(C)C)[C@]2(C)[C@H](C)CC[C@]3(CCC(=O)[C@H]32)[C@@H](C)[C@@H]1O | inactive |
| O=C(O)CCCCCCCCCCCBr | inactive |
| OCCCNc1ccccc1 | inactive |
| CNCCCCOc1ccccc1Cc1ccccc1 | inactive |
| OC(CCN1CCCC1)(c1ccccc1)C1CCCCC1 (centres undefined) | inactive |
| CN(C/C=C/C#CC(C)(C)C)Cc1cccc2ccccc12 | inactive |
| O=C[C@H](O)[C@@H](O)[C@@H](O)[C@H](O)CO | inactive |
| CC/C=C\C/C=C\C/C=C\C/C=C\C/C=C\CCCC(=O)O | inactive |
| Nc1ccc(N=Nc2ccccc2)c(N)c1 | inactive |
| COC(=O)c1ccc(C(=O)O)cc1 | inactive |
| COc1cc2[nH]c(C)c(CCN3CCN(c4ccccc4)CC3)c2cc1OC | inactive |
| COc1cc2c(cc1OC)-c1cc3ccc(OC)c(OC)c3c[n+]1CC2 | inactive |
| C1=CC2C3C=CC(C3)C2C1 (centres undefined) (tested in a mixture with another compound) | inactive |
| OC(CN1CCC(Cc2ccc(F)cc2)CC1)c1ccc(Cl)cc1 (centres undefined) | inactive |
| O=C(O)CCCCCC(=O)O | inactive |

| Structure (SMILES) | outcome |
| --- | --- |
| C[S+](C)CCC(N)C(=O)O (centres undefined) | inactive |
| COc1cc(C)nc(-n2nc(C)cc2OC)n1 | inactive |
| CN(C(=O)CCCOc1ccc2[nH]c(=O)ccc2c1)C1CCCCC1 | inactive |
| CCN(CC)c1ccc2c(-c3ccc(S(=O)(=O)O)cc3S(=O)(=O)[O-])c3ccc(=[N+](CC)CC)cc-3oc2c1 | inactive |
| Cc1cc(C(C)(C)C)c(O)c(C)c1Cn1c(=O)n(Cc2c(C)cc(C(C)(C)C)c(O)c2C)c(=O)n(Cc2c(C)cc(C(C)(C)C)c(O)c2C)c1=O | inactive |
| Cc1nnc(C(C)C)n1C1C[C@H]2CC[C@@H](C1)N2CC[C@@H](NC(=O)C1CCC(F)(F)CC1)c1ccccc1 (some centres undefined) | inactive |
| Cc1nc2ccccn2c(=O)c1CCN1CCC(C(=O)c2ccc(F)cc2)CC1 | inactive |
| CO[C@H]1/C=C/O[C@@]2(C)Oc3c(C)c(O)c4c(O)c(c5c(c4c3C2=O)=NC2(CCN(CC(C)C)CC2)N=5)NC(=O)/C(C)=C\C=C\[C@H](C)[C@H](O)[C@@H](C)[C@@H](O)[C@@H](C)[C@H](OC(C)=O)[C@@H]1C | inactive |
| CCCCCCCCS(=O)(=O)Cl | inactive |
| CNC(=O)CN(CCN(CCN(CC(=O)[O-])CC(=O)NC)CC(=O)[O-])CC(=O)[O-].O.[Gd+3] | inactive |
| C[N+]1(C)CCC(=C(c2ccccc2)c2ccccc2)CC1 | inactive |
| CN[C@@H]1[C@H](O)[C@H](NC)[C@H]2O[C@@]3(O)C(=O)C[C@@H](C)O[C@H]3O[C@@H]2[C@H]1O | inactive |
| CC(C)(C(=O)O)c1ccc(C(O)CCCN2CCC(C(O)(c3ccccc3)c3ccccc3)CC2)cc1 (centres undefined) | inactive |
| Cc1cccc(C)c1NC(=O)c1ccccc1C(=O)O | inactive |
| CCCCCCCCCCCCI | inactive |
| CCCCN(CCCC)CC(O)c1cc(Cl)cc2c1-c1ccc(Cl)cc1/C2=C/c1ccc(Cl)cc1 (centres undefined) | inactive |
| CC(C)(C)c1ccc(C(=O)CCCN2CCC(OC(c3ccccc3)c3ccccc3)CC2)cc1 | inactive |
| CCCCCCCCCI | inactive |
| C[CH2][Ge]([Cl])([CH2]C)[CH2]C | inactive |

Source: PubChem BioAssay (EPA / NIEHS)
